Reference: PubChem BioAssay (NCATS)
Inconclusive results are not listed. Entries that show only a call come without a potency. Calls of active or inactive are those of the source. Calls come from the whole dose curve.

Tests used:
[1] = Primary qHTS for Huh7 cytotoxicity: counterscreen for inhibitors of MERS-S pseudotyped particle cell entry (AID 1479147); details: outcome: dose series up to 57.1 µM unless noted
[2] = Primary qHTS for Vero E6 cytotoxicity: counterscreen for inhibitors of SARS-S pseudo-typed particle cell entry (AID 1479150); details: outcome: dose series up to 57.1 µM unless noted
[3] = Cytotoxicity counterscreen for inhibitors of SARS-CoV-2 cell entry (AID 1645845); details: outcome: dose series up to 57.1 µM unless noted; note: nearly all actives have a fitted effect of over 50% in size; note: potency is the fitted concentration of half-maximal effect
Summary of the method: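 48 h compound treatment (after 1 h preincubation), HEK293-ACE2 cells, 37 C/5% CO2; ATP luminescence endpoint; normalized to cell wells and media blanks.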

[4] = Primary qHTS to identify inhibitors of SARS-CoV-2 cell entry (AID 1645846); details: SARS-CoV-2 pseudovirus cell entry assay, luminescence; activity change, negative = inhibition: at 57.1 µM (top of the series) unless noted; note: nearly all actives have a fitted effect of over 45% in size; note: potency is the fitted concentration of half-maximal effect
Summary of the method: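 Luminescence readout (Bright-Glo luciferase) 48 h after pseudoparticle addition. HEK293-ACE2 cells, 1500/well; compound pre-incubation 1 h; Normalized to spike PP and bald PP.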

[5] = Confirmatory qHTS to identify inhibitors of SARS-CoV-2 cell entry (AID 1645844); note: potency is the fitted concentration of half-maximal effect; nearly all actives have a fitted effect of over 45% in size
Summary of the method: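 Luminescence from a luciferase reporter, read 48 hr after pseudotyped-particle addition, gives entry signal, normalised to spike-bearing PP wells and bald PP lacking fusion protein wells. Cells are Expi293F stably expressing human ACE2, compound-pretreated 1 hr.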

[6] = VSVG counterscreen qHTS to identify inhibitors of SARS-CoV-2 cell entry (AID 1645847); note: potency is the fitted concentration of half-maximal effect; nearly all actives have a fitted effect of over 65% in size
Summary of the method: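 HEK293-ACE2 cells (Expi293F stably expressing human ACE2) were pretreated with compound for 1 h at 37 °C, then infected with MLV-based VSV-G pseudotyped particles for 48 h. Luciferase luminescence was normalized to VSV-G PP and bald PP wells.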

[7] = Confirmatory qHTS for VERO E6 Cytotoxicity Assay: Counterscreen for SARS-CoV-2 CPE Assay (AID 1508605); note: nearly all actives have a fitted effect of over 60% in size

## CCCCCCCCCC(=O)OCCN1CCN(CC/C=C2\c3ccccc3Sc3ccc(C(F)(F)F)cc32)CC1
[1]
  Potency: inactive
[2]
  Potency: inactive
[3]
  Potency: inactive

## CCN1CCC(=C2c3ccccc3CCc3ccccc32)C1C (stereo unspecified)
[1]
  Potency: inactive
[2]
  Potency: inactive
[3]
  Potency: inactive

## CC(=O)c1ccc2c(c1)N(CCCN1CCN(CCO)CC1)c1ccccc1S2
[1]
  Potency: inactive
[2]
  Potency: inactive
[3]
  Potency: inactive
[4]
  activity change, negative = inhibition: -25.7%

## OC(CCN1CCCCC1)(c1ccccc1)C1CCCC1 (stereo unspecified)
[1]
  Potency: inactive
[2]
  Potency: inactive
[3]
  Potency: inactive

## C=Cc1c(C)c2cc3nc(cc4[nH]c(cc5nc(cc1[nH]2)C(C)=C5CCC(=O)O)c(CCC(=O)OC)c4C)[C@@]1(C)C3=CC=C(C(=O)OC)[C@@H]1C(=O)OC
[1]
  Potency: inactive
[2]
  Potency: inactive
[3]
  Potency: inactive

## [2H]C([2H])([2H])C(O)([C@@H](C)/C=C/[C@@H](C)[C@H]1CC[C@H]2/C(=C/C=C3C[C@@H](O)C[C@H](O)C3)CCC[C@]12C)C([2H])([2H])[2H]
[1]
  Potency: inactive
[2]
  Potency: inactive
[5]
  Potency: 6.81 µM (active)
[3]
  Potency: inactive
[4]
  activity change, negative = inhibition: -60.1%

## Cc1cnc(C(=O)N[C@H]2CCCCC/C=C\[C@H]3C[C@@]3(C(=O)NS(=O)(=O)C3CC3)NC(=O)[C@@H]3C[C@@H](Oc4nc5ccccc5c5ccccc45)CN3C2=O)cn1
[1]
  Potency: inactive
[2]
  Potency: inactive
[3]
  Potency: inactive

## COc1cc2c(cc1OC)[C@H]1C[C@@H](OC(=O)[C@@H](N)C(C)C)[C@H](CC(C)C)CN1CC2
[1]
  Potency: inactive
[2]
  Potency: inactive
[3]
  Potency: inactive

## CCC1OC(=O)[C@H](C)C(=O)[C@H](C)[C@@H](OC2O[C@H](C)C[C@H](N(C)C)[C@H]2O)[C@](C)(OC)C[C@@H](C)C(=O)[C@@H](C)[C@@H]2N(CCCCn3cnc(-c4cccnc4)c3)C(=O)O[C@]12C (stereo partly specified)
[1]
  Potency: inactive
[2]
  Potency: inactive
[3]
  Potency: inactive

## Cc1ccc(C2(O)CCN(CCCC(=O)c3ccc(F)cc3)CC2)cc1
[1]
  Potency: inactive
[2]
  Potency: inactive
[3]
  Potency: inactive

## CC(CN1c2ccccc2Sc2cccnc21)N(C)C (stereo unspecified)
[1]
  Potency: inactive
[2]
  Potency: inactive
[5]
  Potency: 24.1 µM (active)
[3]
  Potency: inactive
[6]
  Potency: 24.1 µM (active)

## CCCCCCCCCC(=O)NO
[1]
  Potency: inactive
[2]
  Potency: inactive
[3]
  Potency: inactive

## CC(C)[C@H]1C(=O)N[C@@H](CCCN=C(N)N)C(=O)NCC(=O)N[C@@H](CC(=O)O)C(=O)N[C@H](Cc2ccccc2)C(=O)N1C
[1]
  Potency: inactive
[2]
  Potency: inactive
[3]
  Potency: inactive

## CO[C@H]1/C=C\O[C@@]2(C)Oc3c(C)c(O)c4c(O)c(c5c(c4c3C2=O)=NC2(CCN(CC(C)C)CC2)N=5)NC(=O)/C(C)=C\C=C/[C@H](C)[C@H](O)[C@@H](C)[C@@H](O)[C@@H](C)[C@H](OC(C)=O)[C@@H]1C
[1]
  Potency: inactive
[2]
  Potency: inactive
[3]
  Potency: inactive
[4]
  activity change, negative = inhibition: -26.3%

## CC(C)(C)NCC(O)COc1ccccc1C1CCCC1 (stereo unspecified)
[1]
  Potency: inactive
[2]
  Potency: inactive
[3]
  Potency: inactive
[4]
  Potency: 10 µM (active)
[6]
  Potency: 12.1 µM (active)

## CC[C@@H](C(=O)[C@@H](C)[C@@H](O)[C@H](C)CCc1ccc(C)c(O)c1C(=O)O)[C@H]1O[C@](CC)([C@H]2CC[C@](O)(CC)[C@H](C)O2)C[C@@H]1C
[1]
  Potency: inactive
[2]
  Potency: inactive
[3]
  Potency: 8.91 µM (active)
[4]
  Potency: 5.01 µM (active)

## CC(CC(c1ccccc1)c1ccccc1)NC(C)(C)C (stereo unspecified)
[1]
  Potency: inactive
[2]
  Potency: inactive
[3]
  Potency: inactive

## CNS(=O)(=O)CC1CCC(N(C)c2ncnc3[nH]ccc23)CC1 (stereo unspecified)
[1]
  Potency: inactive
[2]
  Potency: inactive
[3]
  Potency: inactive
[4]
  Potency: inactive

## O=C(CCCN1CCC(C(=O)c2ccc(F)cc2)CC1)c1ccc(F)cc1
[1]
  Potency: inactive
[2]
  Potency: inactive
[3]
  Potency: inactive

## Cc1cncc(CN2CCC(=C3c4ccc(Cl)cc4CCc4cccnc43)CC2)c1
[1]
  Potency: inactive
[2]
  Potency: inactive
[5]
  Potency: 0.607 µM (active)
[3]
  Potency: inactive

## OC[C@H]1NC[C@H](O)[C@@H](O)[C@@H]1O
[1]
  Potency: inactive
[2]
  Potency: inactive
[3]
  Potency: inactive

## CC(CN(C)C)CN1c2ccccc2Sc2ccc(C(F)(F)F)cc21 (stereo unspecified)
[1]
  Potency: inactive
[2]
  Potency: inactive
[7]
  Potency: inactive
[3]
  Potency: inactive
[4]
  Potency: 12.6 µM (active)

## C=CC[C@@H]1/C=C(\C)C[C@H](C)C[C@H](OC)[C@H]2O[C@@](O)(C(=O)C(=O)N3CCCC[C@H]3C(=O)O[C@H](/C(C)=C/[C@@H]3CC[C@@H](O)[C@H](OC)C3)[C@H](C)[C@@H](O)CC1=O)[C@H](C)C[C@@H]2OC
[1]
  Potency: inactive
[2]
  Potency: inactive
[3]
  Potency: inactive
[4]
  Potency: inactive

## CC(=O)O[C@]1(C(C)=O)CC[C@H]2[C@@H]3C=C(C)C4=CC(=O)CC[C@@H]4[C@H]3CC[C@@]21C
[1]
  Potency: inactive
[2]
  Potency: inactive
[3]
  Potency: inactive
[4]
  activity change, negative = inhibition: -20%

## CCCCCCC(COC(=O)c1cccnc1)(COC(=O)c1cccnc1)COC(=O)c1cccnc1
[1]
  Potency: inactive
[2]
  Potency: inactive
[3]
  Potency: inactive
[4]
  activity change, negative = inhibition: -17.5%

## COc1cc2[nH]c(C)c(CCN3CCN(c4ccccc4)CC3)c2cc1OC
[1]
  Potency: inactive
[2]
  Potency: inactive
[3]
  Potency: inactive
[4]
  activity change, negative = inhibition: -39.8%

## COc1c(-c2ccc3cc(NS(C)(=O)=O)ccc3c2)cc(-n2ccc(=O)[nH]c2=O)cc1C(C)(C)C
[1]
  Potency: inactive
[2]
  Potency: inactive
[3]
  Potency: inactive

## CC[C@@H]1/C=C(\C)C[C@H](C)C[C@H](OC)[C@H]2O[C@@](O)(C(=O)C(=O)N3CCCC[C@H]3C(=O)O[C@H](/C(C)=C/[C@@H]3CC[C@H](Cl)[C@H](OC)C3)[C@H](C)[C@@H](O)CC1=O)[C@H](C)C[C@@H]2OC
[1]
  Potency: inactive
[2]
  Potency: inactive
[3]
  Potency: inactive

## CC[C@@H](C)[C@H]1O[C@]2(CC[C@@H]1C)C[C@@H]1C[C@@H](C/C=C(\C)[C@@H](O[C@H]3C[C@H](OC)[C@@H](O[C@H]4C[C@H](OC)[C@@H](O)[C@H](C)O4)[C@H](C)O3)[C@@H](C)/C=C/C=C3\CO[C@@H]4[C@H](O)C(C)=C[C@@H](C(=O)O1)[C@]34O)O2
[1]
  Potency: inactive
[2]
  Potency: inactive
[3]
  Potency: inactive

## CC(C)C[C@H]1C(=O)N2CCC[C@H]2[C@]2(O)O[C@](NC(=O)[C@@H]3C=C4c5cccc6[nH]c(Br)c(c56)CC4N(C)C3)(C(C)C)C(=O)N12 (stereo partly specified)
[1]
  Potency: inactive
[2]
  Potency: inactive
[3]
  Potency: inactive
[4]
  Potency: 22.4 µM (active)

## COC(=O)C1=C(C#N)NC(C)=C(C(=O)OC(C)C)C1c1cccc([N+](=O)[O-])c1 (stereo unspecified)
[1]
  Potency: inactive
[2]
  Potency: inactive
[3]
  Potency: inactive
